Columns and labels:
[1] = molecular target: Serine/threonine-protein kinase pim-2 (Homo sapiens) (UniProt Q9P1W9); details: at 1 µM;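 further: each value is a mean of the inhibition measurements against the kinase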
[2] = molecular target: Serine/threonine-protein kinase pim-3 (Homo sapiens) (UniProt Q86V86); details: at 0.1 µM
[3] = molecular target: Serine/threonine-protein kinase pim-3 (Homo sapiens) (UniProt Q86V86); details: at 1 µM
[4] = molecular target: T1, MAP kinase-activated protein kinase 5 (Homo sapiens) (UniProt Q8IW41); details: at 0.1 µM
T1 sequence (whole entry): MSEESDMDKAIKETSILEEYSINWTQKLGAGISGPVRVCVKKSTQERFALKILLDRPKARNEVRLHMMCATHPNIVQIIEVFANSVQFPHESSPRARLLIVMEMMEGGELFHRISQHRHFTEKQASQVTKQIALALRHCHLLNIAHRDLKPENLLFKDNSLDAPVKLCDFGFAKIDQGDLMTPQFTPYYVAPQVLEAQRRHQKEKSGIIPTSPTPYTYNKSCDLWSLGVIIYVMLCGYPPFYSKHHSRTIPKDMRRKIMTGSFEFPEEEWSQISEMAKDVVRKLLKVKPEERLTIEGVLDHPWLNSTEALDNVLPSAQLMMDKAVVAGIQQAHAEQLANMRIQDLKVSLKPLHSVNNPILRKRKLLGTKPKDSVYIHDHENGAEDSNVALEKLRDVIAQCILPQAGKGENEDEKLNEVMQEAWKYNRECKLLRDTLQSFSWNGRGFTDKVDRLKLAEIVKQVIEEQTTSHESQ

[5] = molecular target: T1, MAP kinase-activated protein kinase 5 (Homo sapiens); details: at 1 µM
[6] = molecular target: Serine/threonine-protein kinase SIK1 (Homo sapiens) (UniProt P57059); details: at 0.1 µM
Chain of Serine/threonine-protein kinase SIK1 (Homo sapiens) (P57059 whole entry): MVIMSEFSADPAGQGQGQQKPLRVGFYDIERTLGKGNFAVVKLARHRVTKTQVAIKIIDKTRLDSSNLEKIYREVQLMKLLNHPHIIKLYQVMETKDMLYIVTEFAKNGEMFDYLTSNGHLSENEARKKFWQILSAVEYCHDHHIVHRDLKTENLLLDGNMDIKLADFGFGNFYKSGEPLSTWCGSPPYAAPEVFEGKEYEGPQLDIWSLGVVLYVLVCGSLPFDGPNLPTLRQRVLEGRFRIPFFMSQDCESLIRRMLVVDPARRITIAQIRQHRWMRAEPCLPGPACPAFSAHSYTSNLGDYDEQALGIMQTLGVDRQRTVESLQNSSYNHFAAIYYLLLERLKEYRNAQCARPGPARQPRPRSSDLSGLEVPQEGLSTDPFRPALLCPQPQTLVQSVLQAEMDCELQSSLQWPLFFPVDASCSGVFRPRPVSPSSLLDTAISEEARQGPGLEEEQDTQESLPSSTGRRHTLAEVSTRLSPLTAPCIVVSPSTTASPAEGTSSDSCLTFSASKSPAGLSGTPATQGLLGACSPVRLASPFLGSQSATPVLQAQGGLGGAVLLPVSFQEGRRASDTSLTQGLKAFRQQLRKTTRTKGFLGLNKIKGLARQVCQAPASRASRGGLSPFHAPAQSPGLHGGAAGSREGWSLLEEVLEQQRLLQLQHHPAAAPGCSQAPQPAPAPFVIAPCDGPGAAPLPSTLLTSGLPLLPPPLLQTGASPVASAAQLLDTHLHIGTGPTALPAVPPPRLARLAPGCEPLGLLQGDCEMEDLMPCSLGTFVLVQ

[7] = molecular target: Serine/threonine-protein kinase SIK1 (Homo sapiens) (UniProt P57059); details: at 1 µM
[8] = molecular target: Serine/threonine-protein kinase SIK2 (Homo sapiens) (UniProt Q9H0K1); details: at 0.1 µM
Chain of Serine/threonine-protein kinase SIK2 (Homo sapiens) (Q9H0K1 whole entry, looked up): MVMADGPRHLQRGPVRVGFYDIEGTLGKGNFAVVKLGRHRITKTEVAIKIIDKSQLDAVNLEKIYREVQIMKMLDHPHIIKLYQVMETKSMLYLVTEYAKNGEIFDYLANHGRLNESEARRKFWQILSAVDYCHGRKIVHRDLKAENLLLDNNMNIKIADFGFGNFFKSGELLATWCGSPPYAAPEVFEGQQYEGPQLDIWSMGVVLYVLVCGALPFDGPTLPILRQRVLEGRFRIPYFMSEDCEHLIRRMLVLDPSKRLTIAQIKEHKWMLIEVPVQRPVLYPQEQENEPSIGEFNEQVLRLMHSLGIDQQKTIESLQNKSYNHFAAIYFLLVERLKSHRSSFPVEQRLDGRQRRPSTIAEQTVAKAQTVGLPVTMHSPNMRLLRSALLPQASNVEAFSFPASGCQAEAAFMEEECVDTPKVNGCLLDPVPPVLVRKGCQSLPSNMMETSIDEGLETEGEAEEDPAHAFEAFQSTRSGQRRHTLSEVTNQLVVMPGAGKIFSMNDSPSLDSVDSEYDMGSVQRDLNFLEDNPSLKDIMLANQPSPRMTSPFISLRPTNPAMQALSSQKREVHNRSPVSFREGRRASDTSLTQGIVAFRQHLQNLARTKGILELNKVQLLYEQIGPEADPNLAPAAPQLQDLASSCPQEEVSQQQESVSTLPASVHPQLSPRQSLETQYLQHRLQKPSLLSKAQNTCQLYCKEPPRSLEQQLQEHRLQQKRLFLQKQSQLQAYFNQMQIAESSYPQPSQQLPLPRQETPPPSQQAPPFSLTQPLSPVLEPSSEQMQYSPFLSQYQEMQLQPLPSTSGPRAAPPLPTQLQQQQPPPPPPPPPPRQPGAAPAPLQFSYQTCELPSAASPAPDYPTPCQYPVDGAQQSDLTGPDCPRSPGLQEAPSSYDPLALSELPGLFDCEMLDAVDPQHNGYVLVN

[9] = molecular target: Serine/threonine-protein kinase SIK2 (Homo sapiens) (UniProt Q9H0K1); details: at 1 µM
[10] = molecular target: T2, Serine/threonine-protein kinase TBK1 (Homo sapiens) (UniProt Q9UHD2); details: at 0.1 µM
T2 sequence (whole entry): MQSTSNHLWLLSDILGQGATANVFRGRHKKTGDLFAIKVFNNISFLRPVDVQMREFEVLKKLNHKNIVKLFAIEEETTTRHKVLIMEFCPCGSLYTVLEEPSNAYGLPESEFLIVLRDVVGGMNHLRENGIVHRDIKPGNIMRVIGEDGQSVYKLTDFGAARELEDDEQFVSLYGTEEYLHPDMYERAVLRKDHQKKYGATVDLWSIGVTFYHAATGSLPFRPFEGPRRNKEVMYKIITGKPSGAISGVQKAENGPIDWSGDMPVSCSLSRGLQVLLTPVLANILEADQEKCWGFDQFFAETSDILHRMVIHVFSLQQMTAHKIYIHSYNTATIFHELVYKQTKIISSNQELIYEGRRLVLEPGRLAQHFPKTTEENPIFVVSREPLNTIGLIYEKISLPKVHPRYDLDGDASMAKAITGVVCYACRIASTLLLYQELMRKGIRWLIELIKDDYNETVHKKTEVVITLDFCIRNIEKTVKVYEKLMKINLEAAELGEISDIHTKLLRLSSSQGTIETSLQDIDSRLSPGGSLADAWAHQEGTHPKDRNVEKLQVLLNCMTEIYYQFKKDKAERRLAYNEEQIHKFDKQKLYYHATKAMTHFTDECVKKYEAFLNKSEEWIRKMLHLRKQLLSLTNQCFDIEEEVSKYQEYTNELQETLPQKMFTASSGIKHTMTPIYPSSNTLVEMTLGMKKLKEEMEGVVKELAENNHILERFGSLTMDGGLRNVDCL

[11] = molecular target: T2, Serine/threonine-protein kinase TBK1 (Homo sapiens); details: at 1 µM
[12] = molecular target: T3, Testis-specific serine/threonine-protein kinase 1 (Homo sapiens) (UniProt Q9BXA7); details: at 0.1 µM
T3 sequence (whole entry): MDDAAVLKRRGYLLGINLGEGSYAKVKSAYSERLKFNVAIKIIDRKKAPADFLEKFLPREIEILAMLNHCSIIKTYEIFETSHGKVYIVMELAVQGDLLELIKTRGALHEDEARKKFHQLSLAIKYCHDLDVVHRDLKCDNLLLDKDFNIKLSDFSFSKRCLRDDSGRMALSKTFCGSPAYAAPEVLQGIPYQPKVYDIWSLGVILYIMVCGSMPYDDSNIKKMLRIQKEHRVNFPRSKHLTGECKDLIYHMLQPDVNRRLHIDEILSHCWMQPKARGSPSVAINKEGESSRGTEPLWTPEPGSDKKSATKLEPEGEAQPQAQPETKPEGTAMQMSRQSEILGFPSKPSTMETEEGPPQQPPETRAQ

[13] = molecular target: T3, Testis-specific serine/threonine-protein kinase 1 (Homo sapiens); details: at 1 µM
[14] = molecular target: T4, Testis-specific serine/threonine-protein kinase 2 (Homo sapiens) (UniProt Q96PF2); details: at 0.1 µM
T4 sequence (whole entry): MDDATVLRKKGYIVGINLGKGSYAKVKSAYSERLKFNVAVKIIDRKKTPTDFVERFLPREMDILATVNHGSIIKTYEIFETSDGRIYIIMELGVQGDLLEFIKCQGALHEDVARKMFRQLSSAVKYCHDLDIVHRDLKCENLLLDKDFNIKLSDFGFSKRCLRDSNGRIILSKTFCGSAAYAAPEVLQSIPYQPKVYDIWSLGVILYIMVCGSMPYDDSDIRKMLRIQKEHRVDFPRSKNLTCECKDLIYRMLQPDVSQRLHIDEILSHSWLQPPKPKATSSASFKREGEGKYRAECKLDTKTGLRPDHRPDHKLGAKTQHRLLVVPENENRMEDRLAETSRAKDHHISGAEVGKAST

[15] = molecular target: T4, Testis-specific serine/threonine-protein kinase 2 (Homo sapiens); details: at 1 µM
[16] = molecular target: Casein kinase I isoform alpha (Homo sapiens) (UniProt P48729); details: at 0.1 µM
Chain of Casein kinase I isoform alpha (Homo sapiens) (P48729 2-337 limits assumed): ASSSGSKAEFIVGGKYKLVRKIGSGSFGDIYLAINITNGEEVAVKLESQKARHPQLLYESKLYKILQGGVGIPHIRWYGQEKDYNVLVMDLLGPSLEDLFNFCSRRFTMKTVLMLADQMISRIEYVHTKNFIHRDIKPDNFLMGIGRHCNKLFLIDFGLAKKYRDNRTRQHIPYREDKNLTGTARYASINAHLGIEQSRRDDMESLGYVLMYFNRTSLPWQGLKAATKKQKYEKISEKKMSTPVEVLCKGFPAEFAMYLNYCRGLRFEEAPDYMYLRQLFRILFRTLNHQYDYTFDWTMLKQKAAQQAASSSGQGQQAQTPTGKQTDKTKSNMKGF

[17] = molecular target: Casein kinase I isoform alpha (Homo sapiens) (UniProt P48729); details: at 1 µM
[18] = molecular target: Casein kinase I isoform gamma-1 (Homo sapiens) (UniProt Q9HCP0); details: at 0.1 µM
Chain of Casein kinase I isoform gamma-1 (Homo sapiens) (Q9HCP0 whole entry, looked up, canonical isoform): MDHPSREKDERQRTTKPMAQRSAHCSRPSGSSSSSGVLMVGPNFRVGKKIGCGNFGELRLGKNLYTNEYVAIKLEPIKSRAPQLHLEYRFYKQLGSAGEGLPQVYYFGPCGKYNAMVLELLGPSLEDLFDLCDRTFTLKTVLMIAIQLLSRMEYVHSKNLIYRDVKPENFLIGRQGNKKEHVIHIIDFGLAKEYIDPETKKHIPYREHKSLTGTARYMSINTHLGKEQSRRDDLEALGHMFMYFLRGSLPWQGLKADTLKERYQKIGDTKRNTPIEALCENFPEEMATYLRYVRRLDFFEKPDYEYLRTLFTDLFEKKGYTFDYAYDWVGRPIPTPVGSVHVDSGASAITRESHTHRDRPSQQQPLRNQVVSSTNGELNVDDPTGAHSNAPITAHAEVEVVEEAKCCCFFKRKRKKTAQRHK

[19] = molecular target: Casein kinase I isoform gamma-1 (Homo sapiens) (UniProt Q9HCP0); details: at 1 µM
[20] = molecular target: Casein kinase I isoform gamma-2 (Homo sapiens) (UniProt P78368); details: at 0.1 µM;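 further: values are mean inhibition figures reported as part of the GSK PKIS dataset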
Chain of Casein kinase I isoform gamma-2 (Homo sapiens) (P78368 whole entry, looked up, canonical isoform): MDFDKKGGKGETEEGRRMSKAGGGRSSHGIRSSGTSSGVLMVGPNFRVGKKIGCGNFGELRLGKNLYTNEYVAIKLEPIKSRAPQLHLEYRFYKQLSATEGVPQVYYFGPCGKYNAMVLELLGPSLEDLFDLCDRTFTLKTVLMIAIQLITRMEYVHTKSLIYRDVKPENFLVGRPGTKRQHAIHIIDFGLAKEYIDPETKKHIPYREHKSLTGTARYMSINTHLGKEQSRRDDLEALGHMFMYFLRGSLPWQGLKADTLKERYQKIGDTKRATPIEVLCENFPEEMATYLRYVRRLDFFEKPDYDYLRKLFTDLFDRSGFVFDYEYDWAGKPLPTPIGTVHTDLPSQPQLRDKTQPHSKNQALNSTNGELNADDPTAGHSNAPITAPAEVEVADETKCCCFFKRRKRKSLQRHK

Chain of Serine/threonine-protein kinase pim-2 (Homo sapiens) (Q9P1W9 whole entry, looked up): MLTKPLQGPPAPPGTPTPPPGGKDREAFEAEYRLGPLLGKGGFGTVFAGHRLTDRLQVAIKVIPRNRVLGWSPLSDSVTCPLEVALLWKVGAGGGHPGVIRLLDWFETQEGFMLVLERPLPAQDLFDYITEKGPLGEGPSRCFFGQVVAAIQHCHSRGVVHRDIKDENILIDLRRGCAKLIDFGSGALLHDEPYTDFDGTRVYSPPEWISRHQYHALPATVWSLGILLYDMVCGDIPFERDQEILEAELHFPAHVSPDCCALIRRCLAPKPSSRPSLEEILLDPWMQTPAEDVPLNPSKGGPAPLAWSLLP

Structure (SMILES) | inhibition [1] | inhibition [2] | inhibition [3] | inhibition [4] | inhibition [5] | inhibition [6] | inhibition [7] | inhibition [8] | inhibition [9] | inhibition [10] | inhibition [11] | inhibition [12] | inhibition [13] | inhibition [14] | inhibition [15] | inhibition [16] | inhibition [17] | inhibition [18] | inhibition [19] | inhibition [20]
CN(C)c1ccc2c(c1)/C(=C/Nc1ccc(S(N)(=O)=O)cc1)C(=O)N2 | 1.18% | 0.39% | 0.56% | 0.23% | 0.46% | 3.94% | 14.7% | 5.24% | 18.2% | 6.65% | 49.7% | 2.84% | 9.92% | 0.44% | 1.25% | 1.06% | 2.88% | 1.12% | 1.57% | 1.13%
CN(C)CCCNc1nccc(-c2c(-c3ccc(F)cc3)nn3cc(C(F)(F)F)ccc23)n1 | -3.32% | -0.45% | -0.57% | 0.44% | -0.97% | 3.07% | 7.21% | -1% | 6.81% | 0.75% | 4.86% | 1.45% | -1.19% | 0.61% | -2.11% | 1.35% | 14.8% | -2.45% | -1.14% | -3.5%
O=C1NC(=O)C(c2cccc(Cl)c2)=C1Nc1ccc(Cl)c(C(=O)O)c1 | -0.53% | 0.54% | 0.43% | 1.73% | 2.67% | 4.05% | 5.1% | 10.7% | 4.62% | 2.24% | 5.8% | 4.88% | 4.16% | 3.03% | 4.21% | 1.07% | 2.57% | 2.32% | 1.79% | 2.25%
NC(=O)c1ccc(Oc2nccc(-c3c(-c4ccc(F)cc4)ncn3C3CCNCC3)n2)cc1 | -0.49% | 0.26% | 1.82% | 3.51% | 2.54% | 4.73% | 11.3% | 7.22% | 3.63% | 3.9% | 4.3% | 4.45% | 5.29% | 2.52% | 2.46% | 5.63% | 30.3% | 5.2% | 9.98% | 5.16%
CCS(=O)(=O)c1ccc(OC)c(Nc2ncc(-c3ccccc3Cl)o2)c1 | 0.67% | -0.12% | 2.15% | 0.46% | -0.58% | 2.08% | 0.14% | 1.64% | 3.21% | 1.3% | 7.68% | 4.33% | -0.15% | 1.6% | 0.12% | 0.11% | 3.37% | 0.27% | 0.86% | 0.2%
Fc1ccc(-c2ncn(C3CCNCC3)c2-c2ccnc(Oc3ccc4c(c3)OCO4)n2)cc1 | 0.71% | 0.14% | 1.3% | 2.12% | 2.05% | 5.99% | 6.9% | 2.25% | 18.5% | 2.29% | 4.07% | 4.2% | 4.17% | 2.83% | 4.26% | 6.52% | 31% | 5.84% | 13.1% | 4.86%
Fc1ccc(-c2ncn(C3CCNCC3)c2-c2ccnc(Oc3ccc(F)c(F)c3)n2)cc1 | -3.35% | -1.04% | -0.06% | 1.47% | 1.56% | 1.72% | 7.15% | 0.78% | 8.24% | 2.13% | 5.03% | 1.98% | 3.01% | 0.64% | 1.42% | 4.09% | 15.4% | 0.31% | 2.33% | -0.65%
O=C1Nc2ccccc2/C1=C/Nc1ccc(-n2cncn2)cc1 | 2.25% | 1.36% | 4.7% | 1.63% | 4.02% | 5.8% | 9.8% | 3.09% | 11.6% | 6.41% | 17.3% | 4.37% | 7.35% | 3.01% | 5.54% | 3.79% | 10.3% | 4.33% | 7.11% | 3.66%
O=C(Nc1ccc(Oc2ccc3[nH]c(NC(=O)c4ccccc4)nc3c2)cc1)Nc1cc(C(F)(F)F)ccc1F | -0.13% | 0.85% | -0.27% | 0.86% | 0.98% | 5.14% | 9.55% | 6.29% | 6.45% | 0.91% | 4.56% | 2.04% | 0.69% | 1.68% | 0.74% | 3.86% | 3.79% | 2.09% | 2.88% | 1.66%
COc1cccc(-n2cnc3c(N/N=C/c4ccncc4)ncnc32)c1 | -3.43% | 3.67% | 6.5% | 0.59% | 2.56% | 1.88% | 12% | 9.07% | 34.1% | 0.99% | 2.56% | 0.41% | 5.32% | 0.37% | 4.98% | 0.17% | 0.8% | -3.8% | -4.26% | -3.36%
COc1ccc2cc(-c3c(-c4ccncc4)nc(-c4ccc(S(C)(=O)=O)cc4C)n3C)ccc2c1 | 4.18% | 4.87% | 3.73% | 1.38% | 2.64% | 5.28% | 9.27% | 3.7% | 10.8% | 2.5% | 5.22% | 4.54% | 6.64% | 2.43% | 3.81% | 2.38% | 4% | 3.35% | 4.23% | 2.92%
O=C(Nc1n[nH]c2nc(-c3ccc(O)cc3)c(Br)cc12)C1CC1 | 75.2% | 31.9% | 73.9% | 2.42% | 3.04% | 6.92% | 17.1% | 14.2% | 19.9% | 4.12% | 22.6% | 5.99% | 5.96% | 3.73% | 4.53% | 4.72% | 5.83% | 4.64% | 5.67% | 4.14%

— ChEMBL document CHEMBL1961873, “Compounds: GSK PKIS; Assays: Nanosyn kinase panel” (2012)
